This is a sample that favours compounds with a hit; in the whole collection about 7.3% have one here.
SMN2 splice up: qHTS Assay for Enhancers of SMN2 Splice Variant Expression; Potency, µM (top dose mostly 46.1 µM), for the others: top-dose activity change, positive = activation, actives largely listed as activators; AID 1458, 2008; 210,000 compounds, 2.8% hits; HEK293 SMN2-luciferase splicing reporter, luminescence, 30-36 h; further: % of control where 0% means no effect; nearly all actives have a fitted effect of over 55% in size
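HEK293 cells carry an SMN2 […]–luciferase reporter in which exon 7 inclusion puts luciferase in frame. Cells were plated 10-12 h before compound addition, then incubated 30-36 h at 37C. ONE-Glo luminescence was read; sodium butyrate at 4.5 mM final served as control.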
FLuc counter: qHTS profiling assay for firefly luciferase inhibitor/activator using purifed enzyme and Km concentrations of substrates (counterscreen for miR-21 project); Potency, µM (titrated, usually from 57.5 µM), without a hit: at the top dose activity change, negative = inhibition, most hits filed as inhibitors; Luciferin 4-monooxygenase (Photinus pyralis), P08659; purified FLuc, Km substrates, luminescence inhibition; 360,000 compounds, 6.9% hits; AID 588342, 2011;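 further: plate controls were vehicle for no effect and reference inhibitor for full effect; nearly all actives have a fitted effect of over 55% in size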
Target sequence (P08659 whole entry, looked up): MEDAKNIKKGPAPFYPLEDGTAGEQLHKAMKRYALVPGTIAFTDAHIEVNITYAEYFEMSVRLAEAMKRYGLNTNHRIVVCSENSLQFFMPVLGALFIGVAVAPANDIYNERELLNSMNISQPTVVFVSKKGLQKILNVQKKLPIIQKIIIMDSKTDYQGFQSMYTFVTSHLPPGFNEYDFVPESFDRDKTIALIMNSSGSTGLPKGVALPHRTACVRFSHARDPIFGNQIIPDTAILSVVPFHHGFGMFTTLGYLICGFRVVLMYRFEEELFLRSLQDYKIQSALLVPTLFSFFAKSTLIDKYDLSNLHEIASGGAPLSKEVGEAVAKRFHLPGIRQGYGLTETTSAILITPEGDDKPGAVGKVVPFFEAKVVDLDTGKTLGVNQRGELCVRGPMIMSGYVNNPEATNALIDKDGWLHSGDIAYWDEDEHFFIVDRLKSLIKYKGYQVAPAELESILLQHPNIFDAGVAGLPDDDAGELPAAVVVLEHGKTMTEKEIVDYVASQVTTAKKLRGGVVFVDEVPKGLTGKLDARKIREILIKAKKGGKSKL
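Biochemical qHTS of compounds, final roughly 60 µM downward over six points, against 10 nM purified firefly luciferase using Km concentrations of substrates (10 uM D-luciferin, 10 uM ATP) in Tris acetate pH 7.5 buffer; luminescence output.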
Luc counter: Counterscreen for Luciferase (Kinase-Glo TM) Inhibition; AID 1379, 2008; Potency, µM (series often up to 38.3 µM), for inactives: at the highest dose activity change, negative = inhibition, usual class: inhibitors; 200,000 compounds, 0.28% hits; Luciferin 4-monooxygenase (Photuris pensylvanica), Q27757; Kinase-Glo luciferase, ATP luminescence, 8 min; further: on the % scale 0 is the no-effect control and ±100 the full control effect; nearly all actives have a fitted effect of over 60% in size
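Luminescence was the read-out, taken after 8-minute incubation at ambient temperature. Luciferase turned over luciferin with 10 uM ATP in imidazole pH 7.2 buffer containing KCl, MgCl2, Tween 20 and BSA.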
Rab9 prom act: qHTS Assay for Rab9 Promoter Activators; Huh7 Rab9 promoter-luciferase reporter, luminescence, 24 h; Potency, µM (top dose mostly 9.22 µM), without a hit: at the highest dose activation, negative = inhibition, actives largely listed as activators; 320,000 compounds, 2.8% hits; AID 485297, 2010; further: % of control where 0% means no effect; nearly all actives have a fitted effect of over 60% in size
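Steps: seed 1500 Huh7 Rab9-luc cells per well, rest 2 h at 37 °C; add compound in DMSO; incubate 24 h; add luciferase reagent, 10 min ambient; read luminescence.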
NPC1 prom act: qHTS Assay for NPC1 Promoter Activators; Huh7 NPC1 promoter luciferase reporter, 24 h; Potency, µM (doses to about 9.22 µM), for the others: at the top dose activation, hits mostly activators; 320,000 compounds, 2.4% hits; AID 485313, 2010; further: % of control where 0% means no effect; nearly all actives have a fitted effect of over 60% in size
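Luciferase expression driven by the NPC1 promoter was measured in stably transfected Huh7 cells after a 24 h compound incubation, using a luciferase reagent and a luminescence read.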
ELG1 genotox: qHTS screen for small molecules that induce genotoxicity in human embryonic kidney (HEK293T) cells expressing luciferase-tagged ELG1 | 330,000 compounds, 1.3% hits | HEK293T ELG1-luciferase reporter, luminescence, 16 h | AID 504466, 2011 | Potency, µM (doses to about 46 µM), inactives show top-dose activity change, positive = activation, usual class: activators; further: % of control where 0% means no effect; nearly all actives have a fitted effect of over 60% in size
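16 hr compound incubation (37 °C, 5% CO2) of HEK293T cells carrying luciferase-tagged ELG1; luciferase then measured by ONE-Glo luminescence after 30 min at RT.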
Starred values were filed as active, the others as inactive. The call rests on the fitted dose curve; in most records, active means well fitted curve in the direction sought with a large enough effect; inconclusive means small, poorly fitted or top-dose-only effect, or another doubt; inactive means no such curve, though single readings can be large; an effect the other way counts as inactive or inconclusive. Potency means the concentration at half of the fitted maximal effect.

What do the screens show for `COc1ccccc1N(Cc1ccccc1)S(=O)(=O)c1cccc(C(=O)Nc2cc(C)ccn2)c1`?
FLuc counter: 0.67µM*; Rab9 prom act: inconclusive; NPC1 prom act: inconclusive; ELG1 genotox: inconclusive

How did Cc1cccc(OCC(=O)Nc2c(C(=O)N3CCN(c4ccccc4)CC3)oc3ccccc23)c1 do in these assays?
FLuc counter: 0%

How did COc1ccc(/C=C/C(=O)Nc2ccc(Cl)cc2Cl)cc1 do in these assays?
SMN2 splice up: 3%; FLuc counter: -9%

How did O=C(NCc1ccccc1Cl)C(=O)NCC(c1ccc2c(c1)OCO2)N1CCOCC1 (configuration not stated) do in these assays?
FLuc counter: 0%

How did CC(=O)c1ccc(N2CCN(C(=O)c3cc(-c4ccncc4)nc4ccc(Br)cc34)CC2)cc1 do in these assays?
FLuc counter: inconclusive; Rab9 prom act: 2%; NPC1 prom act: 2%; ELG1 genotox: -10%

What do the screens show for `O=C(CCc1nnc(CCCc2ccccc2)o1)NC(C1CC1)C1CC1`?
SMN2 splice up: 14µM*; FLuc counter: 12µM*; Luc counter: -4%; Rab9 prom act: 2.8µM*; NPC1 prom act: inconclusive; ELG1 genotox: 21µM*

Results for C/C(=N\NC(=O)c1ccccc1OCCOc1ccccc1)c1ccccc1F ?
FLuc counter: inconclusive; Rab9 prom act: 2%; NPC1 prom act: -3%; ELG1 genotox: -10%

What do the screens show for `CCC1(C)Cc2c(sc(NC(=S)NC(=O)c3ccccc3)c2C#N)CO1` (configuration not stated)?
SMN2 splice up: 2%; FLuc counter: 6µM*; Luc counter: 3%; Rab9 prom act: 28%; NPC1 prom act: 18%; ELG1 genotox: 5%

Results for CCN(C(=O)CSc1nc2ccccc2n1Cc1ccc(F)cc1Cl)c1ccccc1 ?
FLuc counter: 0%

What do the screens show for `O=[N+]([O-])c1cccc(/C=N/Nc2ccccn2)c1`?
SMN2 splice up: 11µM*; FLuc counter: 3µM*; Luc counter: -1%; Rab9 prom act: 4µM*; NPC1 prom act: inconclusive; ELG1 genotox: inconclusive

What do the screens show for `Cc1cc2ncc(-c3ccc(Cl)cc3)cn2n1`?
SMN2 splice up: 11µM*; FLuc counter: 2.7µM*; Luc counter: -13%; Rab9 prom act: 1.4µM*; NPC1 prom act: 3.5µM*; ELG1 genotox: inconclusive

What do the screens show for `O=C(CSc1cn(Cc2ccccc2)c2ccccc12)N1CCOCC1`?
SMN2 splice up: 13µM*; FLuc counter: 24µM*; Luc counter: 4%; Rab9 prom act: 23%; NPC1 prom act: inconclusive; ELG1 genotox: 18µM*

How did Cc1ccc(NC(=O)c2sc3nc(C)cc(C)c3c2N)cc1 do in these assays?
FLuc counter: 1.2µM*; Rab9 prom act: 0.56µM*; NPC1 prom act: 0.56µM*; ELG1 genotox: inconclusive

How did Cc1ccc(S(=O)(=O)Nc2nc(C)c(C(=O)N/N=C/c3ccccc3)s2)cc1 do in these assays?
SMN2 splice up: -37%; FLuc counter: 6µM*; Luc counter: 2%; Rab9 prom act: 7%; NPC1 prom act: -1%; ELG1 genotox: -20%

How did COc1ccc(OC)c(NC(=O)COCc2cc(-c3ccco3)on2)c1 do in these assays?
FLuc counter: -7%

What do the screens show for `Cc1cccc(/C=N/NC(=O)Cc2ccc(Cl)cc2)c1O`?
FLuc counter: -2%; Rab9 prom act: -2%; NPC1 prom act: 4%; ELG1 genotox: inconclusive

Bioassay records deposited in PubChem by National Center for Advancing Translational Sciences (NCATS).
